The supplement of paper PMC6555819

What was measured:
Assay in all cases: PBM binding z-score (relative to random genomic background probes); higher = stronger binding; sequences stand for … in GC…GCGATTGACAGCGTAGAATGAAGG
[1] = test system: RARb homodimer (NR concentration 270 nM)
Outline: (§1)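 Binding buffer was PBS pH 7.4 with 2% milk, 0.02% Triton X-100, 1 mM DTT, 0.2 mg/mL BSA and 0.4 mg/ml salmon testes DNA. In it, ligand-free nuclear receptor dimers were incubated 1 h on custom Agilent 4×180K protein-binding microarrays carrying double-stranded probes. Antibodies against each partner (one per run) detected binding, and z-scores were calculated against random background probes after regression normalization of scanned fluorescence.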

[2] = test system: RARg:RXRa (NR concentration 270 nM, RXRa partner concentration 90 nM)
Outline: as §1

[3] = test system: RARg homodimer (NR concentration 270 nM)
Outline: as §1

[4] = test system: RXRa DBDmut IVT, anti-RXR (DBD mutation: RXRa K156A/R161A, NR concentration 90 nM)
Outline: as §1

[5] = test system: RXRa homodimer (NR concentration 180 nM)
Outline: as §1

[6] = test system: THRa:RXRa (NR concentration 90 nM, RXRa partner concentration 90 nM)
Outline: as §1

[7] = test system: THRa homodimer (NR concentration 90 nM)
Outline: as §1

[8] = test system: VDR homodimer (NR concentration 270 nM)
Outline: as §1

| Sequence | PBM binding z-score [1] | PBM binding z-score [2] | PBM binding z-score [3] | PBM binding z-score [4] | PBM binding z-score [5] | PBM binding z-score [6] | PBM binding z-score [7] | PBM binding z-score [8] |
| --- | --- | --- | --- | --- | --- | --- | --- | --- |
| ATACCAAGGTGTTCGTGAGGTCGTTGATACTAAC | 1.53 | 0.824 | 0.278 | 0.712 | 0.997 | 2.96 | 2.38 | 2.98 |
| TAGCCTAGGTCATTCAGGGGCCAGGATAGAAAGC | 3.18 | 6.27 | 4.6 | 1.8 | 2.86 | 3.57 | 0.667 | 1.6 |
| CATACTGGGCCAAAGGTCATTGATTCCAATGCTC | 4.79 | 5.89 | 5.04 | 1.73 | 6.78 | 3.47 | 1.03 | 2.42 |
| CAAACTTGGTCAAGGTCAAAGTCGGTTTGTGCCA | 4.26 | 4.46 | 4.37 | 2.33 | 4.72 | 3.92 | 3.4 | 3.32 |
| ACTCGGAGGACAAAGGTCATAGCTACGCCAGTGA | 4.7 | 6.88 | 5.24 | 1.91 | 6.51 | 4.13 | 1.2 | 2.55 |
| GATACAGCGTCAAGGCCAGAGTACGCGTATTGAT | -0.276 | -0.245 | 0.129 | -0.11 | -0.253 | -0.179 | -0.406 | 0.0516 |
| GCGACTGGGGCATCAGCAGGCTACCATAACTTAA | 0.21 | -0.0453 | 0.15 | -0.185 | -0.168 | -0.0992 | 0.158 | -0.693 |
| GTTTGTAGATCAAGGTTAAGAAAGACTAAGCTAA | 0.79 | 0.774 | 0.839 | 0.638 | 0.913 | 1.44 | 0.453 | 0.645 |
| ACTATTAGATGAGACGAGGGCAACCGATAGGTTG | 1.3 | 0.879 | 1.09 | 0.518 | 0.632 | 1.42 | 0.659 | 0.77 |
| TATACAGGGTCAAAGGCCAGAATACGAATGTCGA | 3.2 | 5.71 | 5.1 | 2.7 | 6.99 | 3.41 | 0.697 | 2.6 |
| CAAACTAGGTCGCCGGAAGGTCAAAGTCCGCATG | 4.43 | 6.47 | 4.32 | 1.22 | 4.39 | 3.68 | 1.44 | 2.39 |
| GCTTGTAGATCAAGGATAAGAAAGACTAAGCTAA | -1.36 | -0.352 | -0.0867 | -0.727 | -0.555 | 0.0456 | -0.696 | -0.57 |
| ACTAGCAGGCCAAGTTTGGGTAACTCAAACAAAG | -0.346 | -0.166 | 0.104 | -0.417 | -0.603 | 0.525 | -0.513 | -0.292 |
| CGTCAAAGTGCAAGGTAACGTAACAGAAAGCAGC | 0.846 | 0.771 | 1.24 | 1.21 | 0.508 | 1.08 | 0.0291 | 0.017 |
